Source: PubChem BioAssay AID731 (The Scripps Research Institute Molecular Screening Center, 2007)
About 520 (0.26%) of roughly 200,000 compounds were called active. The sample as a whole holds a higher share of actives than the screen did. Unmarked numbers belong to inactive results. Rule as the data show it: active = activation above about 23%; inactive = the rest.

The compounds below were run against Peroxisome proliferator-activated receptor gamma (Homo sapiens) (UniProt P37231) (assay: enhancers of SRC-3 binding to PPARgamma – biochemical, primary screen (AID 731;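 also: 0% = DMSO and 100% = reference agonist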)). Settings: biochemical PPARgamma/SRC-3 coactivator recruitment assay; at 8 µM; active compounds read high.
Chain of Peroxisome proliferator-activated receptor gamma (Homo sapiens) (P37231 whole entry, looked up): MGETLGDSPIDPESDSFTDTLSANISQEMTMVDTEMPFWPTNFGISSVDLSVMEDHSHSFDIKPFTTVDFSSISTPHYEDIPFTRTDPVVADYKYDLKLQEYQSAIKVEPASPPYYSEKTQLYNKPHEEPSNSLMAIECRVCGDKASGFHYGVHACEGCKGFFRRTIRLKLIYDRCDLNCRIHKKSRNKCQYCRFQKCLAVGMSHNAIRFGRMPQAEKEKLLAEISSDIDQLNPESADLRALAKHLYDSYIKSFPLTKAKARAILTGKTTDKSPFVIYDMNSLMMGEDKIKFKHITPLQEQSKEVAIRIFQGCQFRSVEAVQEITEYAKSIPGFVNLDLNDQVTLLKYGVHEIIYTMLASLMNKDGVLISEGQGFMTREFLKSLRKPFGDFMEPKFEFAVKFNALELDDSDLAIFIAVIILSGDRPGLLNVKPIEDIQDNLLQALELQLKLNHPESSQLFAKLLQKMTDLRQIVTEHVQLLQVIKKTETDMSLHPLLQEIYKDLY
With `CSC1=NP(=S)(SC)N(C)c2nc3n(c21)CCC3` (stereo not given) the activation was 102% (active). With `CCN(CC)c1ccc([N+](=O)[O-])c2cccnc12` the activation was 4.74%. Work on `CC[N+](CC)(CC)CCCCCCCCCC[N+](CC)(CC)CC` yielded an activation of -1.93%. Work on `CCCCCCN=C(CC)c1c(O)n(CCCC)c(=O)[nH]c1=O` yielded an activation of -4.72%. `CCNc1nc2[nH]c(=O)c3c(c2s1)OC(N)=C(C#N)C3c1cccs1` (stereo not given) gave an activation of -2.75%.
